Consider 40 compounds from PubChem BioAssay (NCATS).

Results filed as inconclusive are left out. A call without a number means that no potency is given here. Active and inactive are the calls of the source. Calls follow the shape of the dose curve; as a rule, active = well fitted inhibition curve with a large enough effect; inconclusive = small, poorly fitted or top-dose-only effect; inactive = flat fitted curve, though single readings scatter.

For the assay, the system named is MCC-26. Description: qHTS assay to identify novel small-molecules to repurpose for Merkel cell carcinoma treatment (AID 1296009). Also: nearly all actives have a fitted effect of over 60% in size. As to conditions: MCC and control cell lines, CellTiter-Glo viability, 72 h; series mostly up to 46 µM. An excerpt: MCC is a rare and aggressive neuroendocrine skin cancer with limited treatment options. Approximately 80% of MCCs have the Merkel cell polyomavirus (MCPyV) DNA integrated into the host genome (virus-positive: VP-MCC) and viral oncogenes drive oncogenesis. The remaining MCCs are virus-negative (VN-MCC) and are caused by UV mutagenesis. To identify novel treatments for VP-MCC and/or VN-MCC we screened three VP-MCC cell lines (WAGA, MKL-1, MKL-2), three VN-MCC cell lines (MCC-13, MCC-26, UISO), and four immortalized, non-transformed control cell lines (HaCaT, HEK293T, CRL7250, NIH-3T3) against ~2,400 compounds in the NCGC Pharmaceutical Collection (NPC) and ~1,900 compounds in the Mechanism Interrogation PlatE (MiPE). Using cell viability as a readout (CellTiter-Glo assay) we found both overlapping and distinct drugs that can be repurposed for the treatment of VP-MCC and VN-MCC.
A high-throughput screen was conducted in 1536-well white flat bottom plates (Corning) on a Kalypsys robotic system. Cell lines WAGA, MKL-1, MKL-2, MCC-13, MCC-26, UISO, HaCaT, HEK293T, CRL7250, and NIH-3T3 were screened against 2 small molecule annotated drug libraries NPC and MIPE in dose response (8 and 11 pt. respectively) measuring cell viability after 72 hours of incubation. […] A 1,536 pintool (Kalypsys) was used to transfer 23 nL of compound in DMSO to the 1,536-well assay plates. After 72 hr incubation at 37 degree celsius, 2.5 uL of CellTiter-Glo (Promega) was dispensed into each well using a BiorapTR. Plates were incubated at room temperature for 10 min, transferred to a ViewLux (PerkinElmer) and the luminescence was recorded using an exposure time of 2 seconds. Relative luminescence units (RLUs) were normalized to in-plate controls (no cells as a positive (cytotoxicity) control, DMSO as negative control) and the normalized data was processed using NCATS in-house software.
For `NS(=O)(=O)c1cc2c(cc1Cl)NC=NS2(=O)=O`, the Potency result is “inactive”.
Under `CCC(C)n1ncn(-c2ccc(N3CCN(c4ccc(OC[C@H]5CO[C@](Cn6cncn6)(c6ccc(Cl)cc6Cl)O5)cc4)CC3)cc2)c1=O` (stereo not given in full) stands “inactive”; under `CS(=O)(=O)Oc1ccc2c(NC(N)=O)c(C(=O)c3ccc(Cl)cc3Cl)oc2c1`, “inactive”.
`CC(=O)NC(C)c1ccc(Oc2ccc(OC(C)C)cc2)cc1` (stereo not given): the Potency result is “inactive”.
As for `CCN(c1ccccc1)c1cc(NC)[n+](C)c(C)n1`, the entry is “inactive”.
`COc1ccc([C@@H]2CC(=O)c3c(O)cc(O[C@@H]4O[C@H](CO[C@@H]5O[C@@H](C)[C@H](O)[C@@H](O)[C@@H]5O)[C@@H](O)[C@H](O)[C@@H]4O)cc3O2)cc1O`: the Potency result is “inactive”.
Under `COc1ccc(COc2cc3oc(=O)c4cc(C(C)O)ccc4c3cc2OC)cc1` (stereo not given) stands “inactive”; under `CC(C)C[C@H](NC(=O)[C@@H](O)[C@H](N)Cc1ccccc1)C(=O)O`, “inactive”.
Under `O=S(=O)(N=Cc1c(O)ccc2ccccc12)c1cccs1` stands “inactive”; under `COc1ccc(CCN2CCN(CCCc3ccccc3)CC2)cc1OC`, “inactive”; under `COc1ccc(C2=N[C@H](c3ccc(Cl)cc3)[C@H](c3ccc(Cl)cc3)N2C(=O)N2CCNC(=O)C2)c(OC(C)C)c1`, “inactive”.
Turning to `CCCC(CCC)C(=O)O`, the Potency result is “inactive”.
As for `NCCCC(N)(C(=O)O)C(F)F` (stereo not given), the Potency entry is “inactive”.
On to `CCCS(=O)(=O)Nc1ccc(F)c(C(=O)c2c[nH]c3ncc(Cl)cc23)c1F`, for which the Potency entry was “inactive”.
As for `C[C@]1(c2nc3c(C(N)=O)cccc3[nH]2)CCCN1`, the entry is “inactive”.
Regarding `O=C(C=Cc1ccc(/C=C/C(=O)Nc2ccc(C3=NCCN3)cc2)cc1)Nc1ccc(C2=NCCN2)cc1`, the Potency result was “inactive”.
On to `Cc1cc(SCc2sc(-c3ccc(C(F)(F)F)cc3)nc2C)ccc1OCC(=O)O`, for which the Potency entry is “inactive”.
As for `CCc1ccc(CCOc2ccc(CC3SC(=O)NC3=O)cc2)nc1` (stereo not given), the entry is “inactive”.
`C[C@H](NC(=O)Cc1cc(F)cc(F)c1)C(=O)N[C@@H]1C(=O)N(C)c2ccccc2-c2ccccc21`: the Potency result was “inactive”.
For the compound `CCn1c(-c2nonc2N)nc2cnc(Oc3cccc(NC(=O)c4ccc(OCCN5CCOCC5)cc4)c3)cc21`, the Potency entry was “inactive”.
In the case of `CN1CCN(CCCN2c3ccccc3Sc3ccc(C(F)(F)F)cc32)CC1`, the Potency entry is “inactive”.
As for `CC(C[N+](C)(C)C)OC(N)=O` (stereo not given), the entry is “inactive”.
Take `COc1nc(-c2ccc3c(c2)OCO3)n(-c2ccc(NC(=O)CSc3ccccc3)cc2)n1`: the Potency entry was “inactive”.
Take `COCC(=O)NCC=Cc1ccc2ncnc(Nc3ccc(Oc4ccc(C)nc4)c(C)c3)c2c1`: the Potency entry was “inactive”.
As to `CNCc1ccc(-c2[nH]c3cc(F)cc4c3c2CCNC4=O)cc1`, the Potency result is “inactive”.
With `CC(C)OC(=O)C1=CN(C(=O)c2ccc(F)c(F)c2)CC(C)(C)c2c1[nH]c1ccccc21`, the Potency entry is “inactive”.
As for `Nc1cccc(S(=O)(=O)N2CCCN(S(=O)(=O)c3ccc4c(c3)OCCO4)CC2)c1`, the entry is “inactive”; as for `CC(C)(C)OC(=O)CN(Cc1ccc(Cl)cc1)Cc1ccc([N+](=O)[O-])s1`, “inactive”.
As for `N#CC[C@H](C1CCCC1)n1cc(-c2ncnc3[nH]ccc23)cn1`, the entry is “inactive”; as for `CCN(CC)CCCC(C)Nc1ccnc2cc(Cl)ccc12` (stereo not given), “inactive”; as for `CC[C@H](Nc1ncnc2nc[nH]c12)c1nc2cccc(F)c2c(=O)n1-c1ccccc1`, “inactive”.
In the case of `CC(C)(Sc1ccc(CCN(CCCCC2CCCCC2)C(=O)NC2CCCCC2)cc1)C(=O)O`, the Potency result is “inactive”.
As for `OC(CN1CCC(Cc2ccc(F)cc2)CC1)c1ccc(Cl)cc1` (stereo not given), the entry is “inactive”; as for `Cn1cnc2c(F)c(Nc3ccc(Br)cc3Cl)c(C(=O)NOCCO)cc21`, “inactive”; as for `CC[C@@H](C)[C@H](NC(=O)[C@H](CC1CCCCC1)NC(=O)c1ccno1)C(=O)N1CCC2(CCc3ccccc32)CC1`, “inactive”.
On to `c1ccc([C@H]2CN3CCSC3=N2)cc1`, for which the Potency entry was “inactive”.
As for `CCn1c(-c2nonc2N)nc2c(C#CC(C)(C)O)ncc(OC[C@H]3CCCNC3)c21`, the entry is “inactive”; as for `Fc1ccc(Cl)cc1-c1nc(Nc2ccncc2)c2nccnc2n1`, “inactive”.
On to `Cc1ccccc1C(OCCN(C)C)c1ccccc1` (stereo not given), for which the Potency result is “inactive”.
Under `CNC(=O)c1ccccc1Sc1ccc2c(/C=C/c3ccccn3)n[nH]c2c1` stands “inactive”.
